Assay in all cases: NCI-60 one-dose screen, 48 h (100 = growth as untreated, 0 = no growth, -100 = all killed)
Holding throughout (conditions): 10 µM unless noted

Experiment [1] deals with DU-145 prostate.
For experiment [2], the system named is K-562 leukemia.
The subject of experiment [3] is MDA-MB-231 breast.
In experiment [4] the test system is RXF 393 renal.
In experiment [5] the test system is SF-268 CNS.
Experiment [6] deals with SF-539 CNS.
Experiment [7] has as its system UACC-257 melanoma.
Experiment [8] relates to M14 melanoma.
Experiment [9] deals with HCT-15 colon.
The test system of experiment [10] is HT29 colon.
For experiment [11], the system named is SNB-75 CNS.
The test system of experiment [12] is SNB-19 CNS.
The test system of experiment [13] is U251 CNS.
The subject of experiment [14] is PC-3 prostate.
Experiment [15] has as its system SK-MEL-5 melanoma.
Experiment [16] concerns UACC-62 melanoma.
The test system of experiment [17] is LOX IMVI melanoma.
In experiment [18] the test system is SK-MEL-28 melanoma.
The test system of experiment [19] is MALME-3M melanoma.
Experiment [20] has as its system SF-295 CNS.

About 83,000 compounds went through this panel and 20% of them were active in at least one assay; those are over-represented in the sample as a whole.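 The endpoint reported here, percent growth, reads 100 for growth as untreated, 0 for no net growth and -100 for all cells dead.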 A number with no mark means an inactive call. Activity calls are given as the source filed them. The calls were made as follows: active = growth percent below 10; inactive = the rest.

On to `CN(C)c1ccc(C(c2ccccc2)c2ccc(N(C)C)cc2)cc1`, for which the growth in experiment [1] is 101%; in [2], 73.4%; in experiment [3], 98.5%; in experiment [4] it was 107%; in [5], 89.9%; in [6], 112%. The growth was 98.1% in [7]; 93% in [8]; 99.7% in experiment [9]; 90.4% in [10]; 108% in experiment [11]; 96.9% in experiment [12]. Also, the growth in [13] was 77.7%; in experiment [14] it was 90.7%; in [15] it was 106%; in [16], 98.3%; in experiment [17], 90%; in experiment [18], 107%.
Consider `Cn1c(=O)c2[nH]c(Cc3ccc4c(c3)OCO4)nc2n(C)c1=O`, for which the growth is 115% in [1]; 108% in experiment [2]; 126% in experiment [19]; 123% in experiment [3]; 108% in experiment [4]; 104% in experiment [20]. Also, the growth in experiment [6] is 94.8%; in experiment [7], 111%; in [9], 93.8%; in experiment [10] it was 120%; in experiment [11], 95.3%; in [12], 101%. The growth was 110% in experiment [13]; 86.1% in [14]; 108% in experiment [15]; 98% in experiment [16]; 99.5% in experiment [17]; 106% in [18].
As for `COC(=O)C1(C)COP(=O)(NC23CC4CC(CC(C4)C2)C3)OC1` (stereo unspecified), the growth in experiment [1] was 95.4%; in experiment [2], 106%; in experiment [3], 119%; in [4] it was 107%; in experiment [5], 104%; in experiment [20], 104%. Further, the growth in experiment [6] is 110%; in experiment [7], 101%; in experiment [8] it was 104%; in experiment [9] it was 101%; in [10], 100%; in experiment [11] it was 94.9%. Also, the growth in experiment [12] was 104%; in experiment [13] it was 99.5%; in [14], 94.6%; in experiment [15] it was 99.9%; in experiment [16], 109%; in [17] it was 98.2%. Further, in [18], the growth is 98.7%.
Turning to `NS(=O)(=O)c1ccc(N2N=C(c3ccc(Br)cc3)CC2c2cn(-c3ccccc3)nc2-c2ccc(Cl)cc2)cc1` (stereo unspecified), the growth in [1] is 94.7%; in [2], 63%; in experiment [3], 99%; in experiment [4], 88.9%; in experiment [5], 84.7%; in experiment [20] it was 92.7%. Moreover, the growth is 104% in [6]; 96.7% in experiment [7]; 83.7% in [8]; 78.7% in [9]; 76.6% in [10]; 92.4% in experiment [11]. Besides, the growth in experiment [12] is 96%; in [13], 86.9%; in [14], 73.3%; in experiment [15], 99.7%; in experiment [16], 82.5%; in experiment [17] it was 88%. For the same compound, the growth in experiment [18] is 108%.
As to `O=C1OCC2=C1C(c1cccc(Br)c1)c1cc3c(cc1N2CCO)OCCO3` (stereo unspecified), the growth in experiment [1] is -30.9% (active); in experiment [2], 17.5%; in experiment [3], -21.5% (active); in [4], 38.2%; in experiment [5] it was 19%; in [20], -4.99% (active). Besides, the growth in experiment [6] is 0.257% (active); in experiment [7], 49%; in experiment [8] it was 14.6%; in experiment [9], 13.9%; in experiment [10] it was 2.11% (active); in experiment [11] it was 28.5%. The growth in experiment [12] was 31.6%; in experiment [13] it was 6.01% (active); in experiment [14], 25.4%; in [15], 1.61% (active); in [16], 27.3%; in experiment [17], 23.5%. Also, the growth in [18] was 51.7%.
Take `COC(=O)c1cc2oc(/C=N/NC(=O)c3cc4oc(-c5cccc(C(F)(F)F)c5)cc4[nH]3)cc2n1Cc1ccccc1`: the growth was 111% in experiment [1]; 91.3% in experiment [2]; 6.57% (active) in experiment [19]; 104% in [3]; 84.8% in [5]; 92.4% in experiment [6]. In addition, the growth in [7] is -29.3% (active); in experiment [8], 121%; in experiment [9], 98.1%; in [10], 104%; in experiment [11] it was 84.4%; in experiment [12] it was 112%. The growth was 101% in experiment [13]; 90.3% in experiment [14]; 108% in experiment [15]; 83.4% in experiment [16]; 97.6% in experiment [17]; 113% in experiment [18].
Regarding `COc1ccc(/C=c2\c(=O)n(-c3ccccc3)c3nn4c(n23)=NNC42CCCCC2)cc1`, the growth is 106% in experiment [1]; 109% in [2]; 97.8% in experiment [19]; 87.3% in [3]; 110% in [4]; 92% in experiment [5]. Also, the growth in [6] was 102%; in [7], 111%; in [9], 102%; in [10], 106%; in experiment [12] it was 93.9%; in experiment [13] it was 103%. Also, the growth was 90.1% in experiment [14]; 100% in experiment [15]; 93.2% in experiment [16]; 95.1% in [17]; 111% in experiment [18].
Take `Cc1[nH]n(C(=O)c2ccncc2)c(=O)c1N=Nc1ccc(O)c(C(=O)O)c1`: the growth was 132% in [1]; 91.1% in [2]; 94.2% in [19]; 94% in [3]; 106% in experiment [5]; 100% in experiment [6]. For the same compound, the growth is -14.1% (active) in experiment [7]; 114% in experiment [8]; 112% in experiment [9]; 115% in experiment [10]; 89.9% in experiment [11]; 116% in experiment [12]. Further, the growth in [13] is 119%; in [14], 102%; in experiment [15], 106%; in [16], 96.2%; in [17], 75.7%; in experiment [18] it was 109%.

The values are drawn from PubChem BioAssay (NCI).
